SMN2 splice enh: enhancers of SMN2 splice variant expression | 210,000 compounds, 2.8% hits | Potency, µM (titrated, usually from 46.1 µM), inactives show at the highest dose activity change, positive = activation, hits mostly activators | AID 1458 | HEK293 SMN2-luciferase splicing reporter, luminescence, 30-36 h; also: % of control where 0% means no effect; nearly all actives have a fitted effect of over 55% in size
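HEK293 cells carry an SMN2 minigene-luciferase reporter in which exon 7 inclusion puts luciferase in frame. Cells were seeded at 2000 cells/well, attached for 10-12 hours, then exposed to compounds for 30-36 hours at 37C before ONE-Glo luminescence.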
ELG1 genotoxic: genotoxicity induction in ELG1-luciferase HEK293T cells; AID 504466; Potency, µM (doses to about 46 µM), without a hit: at the top dose activity change, positive = activation, actives largely listed as activators; 330,000 compounds, 1.3% hits; HEK293T ELG1-luciferase reporter, luminescence, 16 h; also: % of control where 0% means no effect; nearly all actives have a fitted effect of over 60% in size
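ELG1-luciferase HEK293T cells, 2,000/well; compound pinned in; 16 hr, 37 °C, 5% CO2; ONE-Glo, 30 min RT; luminescence on CCD imager.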
NPC1 prom act: activators of NPC1 promoter; Huh7 NPC1 promoter luciferase reporter, 24 h; Potency, µM (highest dose often 9.22 µM), without a hit: at the top dose activation, hits mostly activators; 320,000 compounds, 2.4% hits; AID 485313; also: % of control where 0% means no effect; nearly all actives have a fitted effect of over 60% in size
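Huh7 cells stably carrying NPC1 promoter–luciferase, plated in Opti-MEM with 10% FBS for 2 h, were exposed to compound in DMSO for 24 h at 37 °C; luciferase reagent was added for 10 min and luminescence read.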
Luc counter: Kinase-Glo luciferase inhibition (counter-screen); 200,000 compounds, 0.28% hits; Potency, µM (highest dose often 38.3 µM), for inactives: top-dose activity change, negative = inhibition, usual class: inhibitors; AID 1379; Kinase-Glo luciferase, ATP luminescence, 8 min; also: % is scaled to controls: 0 for no effect and ±100 for the full control effect; nearly all actives have a fitted effect of over 60% in size
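Compounds were added to a substrate mix at pH 7.2 (50 mM imidazole, 10 uM ATP, within the enzyme's linear range), followed by Kinase-Glo detection reagent; luminescence was measured after 8 minutes at ambient temperature.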
FLuc modulator: firefly luciferase modulation, counter-screen for miR-21 project; purified FLuc, Km substrates, luminescence inhibition; Potency, µM (doses to about 57.5 µM), without a hit: at the highest dose activity change, negative = inhibition, usual class: inhibitors; 360,000 compounds, 6.9% hits;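 also: plate controls were vehicle for no effect and reference inhibitor for full effect; nearly all actives have a fitted effect of over 55% in size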
Target sequence (P08659 whole entry, looked up): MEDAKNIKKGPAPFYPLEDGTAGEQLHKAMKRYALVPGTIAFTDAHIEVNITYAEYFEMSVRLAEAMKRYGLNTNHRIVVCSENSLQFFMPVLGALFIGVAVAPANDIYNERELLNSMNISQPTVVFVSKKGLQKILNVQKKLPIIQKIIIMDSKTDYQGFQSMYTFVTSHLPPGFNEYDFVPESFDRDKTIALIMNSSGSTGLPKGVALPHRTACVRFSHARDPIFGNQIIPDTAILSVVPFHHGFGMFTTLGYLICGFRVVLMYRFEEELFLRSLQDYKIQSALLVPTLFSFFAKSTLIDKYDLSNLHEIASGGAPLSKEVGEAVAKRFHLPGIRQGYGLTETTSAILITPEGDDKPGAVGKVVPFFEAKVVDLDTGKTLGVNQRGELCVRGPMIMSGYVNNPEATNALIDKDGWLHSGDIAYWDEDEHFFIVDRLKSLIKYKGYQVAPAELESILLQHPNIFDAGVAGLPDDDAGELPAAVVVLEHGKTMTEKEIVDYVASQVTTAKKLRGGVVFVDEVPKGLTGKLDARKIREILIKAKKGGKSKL
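Purified P. pyralis luciferase (10nM final) with 10uM D-luciferin and 10uM ATP (Km levels) in 50mM Tris acetate pH 7.5, 10mM Mg acetate, 0.01% Tween-20, 0.05% BSA; qHTS 6-point titration, ~60 µM downward; luminescence read.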
Rab9 prom act: Rab9 promoter activation; Huh7 Rab9 promoter-luciferase reporter, luminescence, 24 h; Potency, µM (highest dose often 9.22 µM), for inactives: at the top dose activation, negative = inhibition, usual class: activators; 320,000 compounds, 2.8% hits; AID 485297; also: % of control where 0% means no effect; nearly all actives have a fitted effect of over 60% in size
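Luminescence read-out: Huh7 cells stably expressing Rab9-luciferase, treated 24 h with compound at 37 °C, then lysed with luciferase reagent for 10 min at ambient before reading.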
* = called active by the depositor; u = inconclusive; x = no result shown; [ ] = remark or other dose. In the library only some 7.5% were active in any assay of this set; here they are far more common. Calls follow the shape of the dose curve; as a rule, active = well fitted curve in the direction sought with a large enough effect; inconclusive = small, poorly fitted or top-dose-only effect, or another doubt; inactive = no such curve, though single readings can be large; an effect the other way counts as inactive or inconclusive. Potency is read from the fitted curve at half-maximal effect.

SMILES | SMN2 splice enh | ELG1 genotoxic | NPC1 prom act | Luc counter | FLuc modulator | Rab9 prom act
Cc1ccc2c(c1)/C(=N/OC(=O)c1ccc(F)cc1)CCS2 | 6% | -3% | -2% | -7% | 6µM* | 2%
COc1ccc(S(=O)(=O)N(C)CC(=O)NC2CC2)cc1 | 21% | 0% | -5% | 2% | 6% | -1%
COC(=O)Cc1ccc(NC(=O)c2ccc(Br)o2)cc1 | u | 18µM* | u | -10% | 17µM* | u
O=C(COC(=O)c1ccc(Cl)nc1)c1ccc2c(c1)OCCO2 | -3% | u | 4µM* | 0% | 0.76µM* | 1.6µM*
CCN(c1ccccc1)S(=O)(=O)c1ccc(OC)c(NC(=O)c2cc(Cl)ccn2)c1 | x | 1% | -4% | x | 8% | -2%
Oc1[nH]c2ccccc2c1N=Nc1ccc(F)cc1 | -12%[1.84 µM] | u | 23% | -5% | 4.8µM* | u
c1ccc2c(c1)Nc1cc3ccccc3cc1S2 | x | 10% | 3.2µM* | x | -27% | 3.5µM*
CCCn1c(=O)c(C(=O)N/N=C/c2ccc(F)cc2)c(O)c2ccccc21 | x | -3% | 1% | x | 1% | -6%
CCOC(=O)c1nc2c(ccc3ccccc32)cc1C | x | 5% | -1% | x | 15µM* | 0%
O=C(NNC(=S)Nc1ccc(Br)cc1)c1cccnc1 | x | 8% | 1% | x | u | 9%
O=C(Nc1ccc(N2CCOCC2)cc1)c1ccc2nc(-c3ccco3)c(-c3ccco3)nc2c1 | 5% | 6% | -1% | 4% | -4% | 1%
O=C(Oc1ccccc1C(=O)N1CCOCC1)c1ccc(Br)cc1 | -20% | -2% | -2% | 0% | 5% | -7%
CCOc1cc(/C=N\Nc2nc(-c3ccc(C)cc3)c(NC(C)=O)s2)ccc1O | x | 0% | 0% | x | 27µM* | -3%
COCC(C)Nc1ncnc2c1cnn2-c1cccc(Cl)c1 (centres undefined) | x | x | x | x | 13µM* | x
Cn1c(/C(C#N)=C/c2ccccc2Br)nc2ccccc21 | 5% | x | x | x | 7.6µM* | x
O=c1[nH]cnc2c1ncn2C1CC(O)C(CO)O1 (centres undefined) | 3% | x | x | -3% | x | x
Cc1nc2sc(C(=O)N(C)Cc3ccccc3)c(NC(=O)c3ccccc3)c2c(C)c1Cl | 11% | x | x | x | -3% | x
CC1=C/C(=N\NC(=S)Nc2cccnc2)CC(C)(C)C1 | -61% | -4% | -7% | 7% | -19% | -1%
O=c1oc(-c2ccccc2)nc2sc3c(c12)CCCC3 | u | 23% | 24% | u | 1.2µM* | u
CCCOc1cccc(C(=O)Nc2ccc(-c3nc4ccccc4s3)c(Cl)c2)c1 | 11% | x | x | x | -9% | x
COc1cc(NC(=O)c2ccc3c(c2)OCO3)c2ncccc2c1 | -63% | 6% | 15% | -3% | 1.9µM* | 10%
N#CC1(NC(=O)CN2CCN(S(=O)(=O)c3ccccc3F)CC2)CCCC1 | x | 0% | 0% | x | -3% | -13%
CN(C)c1ccc(N=Nc2ccc(S(N)(=O)=O)cc2)cc1 | x | 21µM* | 1µM* | x | 2.7µM* | 2.8µM*
BrC(=C\c1ccccc1)/C=N/Nc1ccc2nncn2n1 | x | 6% | 1% | x | 13µM* | -2%
CCCCNC(=O)CSc1nc2cc3c(cc2c(=O)n1Cc1ccco1)OCO3 | -18% | -12% | -7% | 1% | 3% | 3%
SMILES | SMN2 splice enh | ELG1 genotoxic | NPC1 prom act | Luc counter | FLuc modulator | Rab9 prom act
CN(C)c1ccc(/C=C(\C#N)C(=O)c2ccccc2)cc1 | x | 7% | -3% | x | 0.43µM* | 0%
O=C(Cn1cc(C(=O)c2cccs2)c2ccccc21)NCc1ccc2c(c1)OCO2 | -6% | -10% | -1% | -3% | u | 1%
COc1ccc(/C=C/c2ccncc2)cc1 | u | u | 3.5µM* | -7% | 12µM* | 2.8µM*
COCc1c(C(=O)OCC(=O)N2c3ccccc3CC2C)oc2ccccc12 (centres undefined) | 11% | 1% | -30% | 0% | -1% | -2%
COc1ccccc1/C=C/c1nc(C#N)c(N2CCCCCC2)o1 | 17% | x | x | x | 2% | x
CC(C)CN(/C=N/c1sc2c(c1C#N)CCCCC2)CC(C)C | -11% | 2% | 5% | 1% | -12% | 16%
COCC(=O)Nc1nc2ccccc2s1 | 20% | x | x | -3% | u | x
Cc1coc2c1c(C)cc1oc(=O)c(CC(=O)NCC(=O)O)c(C)c12 | x | 3% | -4% | x | u | -10%
Cc1nnc(SCC(=O)NC2CCCC(C)C2C)n1N (centres undefined) | x | 0% | x | x | x | x
Cc1[nH]nc(N=CC2=C(O)CC(C)(C)CC2=O)c1-c1ccccc1 | -11% | 18% | -4% | 0% | 13µM* | 0%
Cc1ccc2cc(NC(=O)c3ccccc3)ccc2n1 | x | 1.8µM* | 0.56µM* | x | 1.9µM* | 0.4µM*
CC(=O)Nc1ccc(NC(=O)c2ccc3c(c2)CCN3S(=O)(=O)c2ccc(C)cc2)cc1 | 6% | x | x | x | 0% | x
COc1ccc(-n2nnnc2SCC(=O)NC(=O)Nc2ccc3c(c2)OCCO3)cc1 | -16% | u | 19% | 20% | 19µM* | 27%
COc1ccccc1NC(=O)c1oc2ccccc2c1NC(=O)Cc1cccs1 | -8% | x | x | x | -19% | x
Nc1ccccc1Nc1cc(-c2ccccc2)nn1-c1ccccc1 | 12% | 8% | 10% | -2% | 17µM* | 16%
Cn1sc(NC(=O)c2ccc(Cl)cc2)nc1=O | u | u | 4µM* | -3% | 2.4µM* | 3.5µM*
Cc1ccc(OCC(=O)Nc2ccc(N3CCCC3)cc2)cc1C | 2% | 4% | 2% | -5% | -5% | 8%
c1cncc(Nc2nc(-c3cccnc3)cs2)c1 | -9% | 2% | 26% | 0% | u | 22%
O=C(COc1ccccc1C(=O)c1cnn(-c2ccccc2)c1)Nc1ccc2ccccc2c1 | 13µM* | 14% | u | -3% | 1.5µM* | u
CCCCN1C=CC(=C2N=c3cccc([N+](=O)[O-])c3=N2)C=C1 | 11µM* | u | u | u | 21µM* | u
O=C(COc1ccc(Br)cc1)Nc1ccc(Cc2ccncc2)cc1 | -13% | -3% | -4% | 2% | -16% | -9%
Nc1ncnc2c1ncn2Cc1ccccc1 | -5% | 8% | -2% | 0% | 4% | -2%
CCC1CCCCN1CCCNC(=O)Cn1ncn2nc(-c3ccc(OC)cc3)cc2c1=O (centres undefined) | x | u | 0% | x | 24µM* | u
CCCOc1ccc(N2C(=O)CC(SCCN)C2=O)cc1 (centres undefined) | 13µM* | u | 4µM* | -8% | 12µM* | 2.2µM*
C=CCn1cccc(/C=C/C(=O)c2ccc(C(C)(C)C)cc2)c1=S | -104% | -19% | -1% | -2% | 13µM* | -8%
CC(=O)N1CCN(CC(=O)Nc2cc(S(=O)(=O)N3CCOCC3)ccc2C)CC1 | -26% | -3% | -3% | 1% | -2% | 2%
CCCCn1c(N)c(N(CCOC)C(=O)CSc2n[nH]c(-c3ccc(OC)cc3)n2)c(=O)[nH]c1=O | x | 3% | -6% | x | 24µM* | 14%
